PMC4336329 (PLoS ONE, 2015)
In all, about 310,000 compounds went through this assay and about 14,000 (4.5%) showed an effect of 50% or more. Effects have a minus sign here. The sample holds strong results, similar compounds and a random draw of the others, so the mix is not that of the screen.

The compounds below were run against human ether-à-go-go-related gene (hERG) potassium channel (human, UniProt Q12809) (assay: primary screen, population patch clamp on CHO cells stably expressing hERG; higher = less effect of the substance).
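Note: peak tail current of the secondary pulse compared with the same well before compound.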

Chain of human ether-à-go-go-related gene (hERG) potassium channel (Q12809 whole entry, looked up): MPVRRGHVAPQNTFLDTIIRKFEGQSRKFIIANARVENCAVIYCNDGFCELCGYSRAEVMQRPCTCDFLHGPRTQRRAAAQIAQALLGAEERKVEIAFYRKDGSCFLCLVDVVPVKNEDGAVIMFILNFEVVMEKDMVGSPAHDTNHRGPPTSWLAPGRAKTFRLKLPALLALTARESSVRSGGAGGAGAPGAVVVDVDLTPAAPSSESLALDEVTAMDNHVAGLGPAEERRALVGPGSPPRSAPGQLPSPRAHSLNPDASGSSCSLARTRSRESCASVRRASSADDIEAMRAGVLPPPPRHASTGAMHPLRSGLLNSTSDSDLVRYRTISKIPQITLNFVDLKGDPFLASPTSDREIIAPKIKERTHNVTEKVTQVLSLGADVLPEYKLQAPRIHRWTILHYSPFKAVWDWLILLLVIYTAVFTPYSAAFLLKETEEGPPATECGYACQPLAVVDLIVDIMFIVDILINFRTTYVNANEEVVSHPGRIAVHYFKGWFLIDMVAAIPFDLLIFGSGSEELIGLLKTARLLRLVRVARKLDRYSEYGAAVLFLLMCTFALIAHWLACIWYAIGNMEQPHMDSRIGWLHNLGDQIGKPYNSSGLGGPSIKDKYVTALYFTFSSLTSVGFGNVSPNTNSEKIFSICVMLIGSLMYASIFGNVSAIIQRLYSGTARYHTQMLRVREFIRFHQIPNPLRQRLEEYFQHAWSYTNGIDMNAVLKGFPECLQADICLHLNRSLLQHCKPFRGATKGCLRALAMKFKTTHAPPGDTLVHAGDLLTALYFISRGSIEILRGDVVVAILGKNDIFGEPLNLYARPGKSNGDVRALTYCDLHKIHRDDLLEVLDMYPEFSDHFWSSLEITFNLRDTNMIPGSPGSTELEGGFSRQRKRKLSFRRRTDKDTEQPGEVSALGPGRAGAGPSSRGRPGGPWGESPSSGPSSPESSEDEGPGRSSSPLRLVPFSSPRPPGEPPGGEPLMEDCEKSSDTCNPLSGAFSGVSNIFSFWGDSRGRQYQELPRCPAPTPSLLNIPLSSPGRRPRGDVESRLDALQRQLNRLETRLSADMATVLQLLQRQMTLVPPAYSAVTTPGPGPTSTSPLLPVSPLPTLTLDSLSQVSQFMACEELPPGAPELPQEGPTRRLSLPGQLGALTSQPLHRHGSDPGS

| Compound | hERG current change (%, negative = inhibition) at 10uM |
| --- | --- |
| Cc1ccccc1NC(=O)NC1CCS(=O)(=O)C1 (stereo not shown) | 16.6% |
| O=C(CCC(=O)N1CCSc2ccccc21)NC1CCCCC1 | -2.55% |
| O=C(Nc1ccccc1N1CCCC1)c1ccc2c(c1)OCO2 | -3.23% |
| Cc1ccc(C(=O)NCCCN2CCOCC2)c(Cl)c1 | 13% |
| CCOc1cc(/C=N/NC(=O)c2cccnc2)ccc1OCC(=O)N(C)C | 19.3% |
| COc1ccc(C(=O)NC2CCN(CC(=O)NCc3ccccc3)CC2)cc1 | -24.4% |
| CCOc1ccccc1NC(=O)COC(=O)CC(NC(N)=O)c1ccc(Cl)cc1 (stereo not shown) | -68.4% |
| CC(C)n1c(SCC(=O)N2CCN(C(=O)c3ccco3)CC2)nc2c1c(=O)n(C)c(=O)n2C | -50.9% |
| COc1cc(NC(=O)c2ccc(C)cc2C)ccc1NC(=O)c1cc2ccccc2o1 | 6.61% |
| c1ccc(CSc2nnc3ccc(-c4ccncc4)nn23)nc1 | 7.44% |
| COc1ccccc1-n1cnc2sc(C)c(C)c2c1=O | 5.71% |
| COc1cccc(/C=N/Nc2cc(Cl)nc(C)n2)c1O | 20.8% |
| CCOC(=O)N1CCN(CC(=O)Nc2cc(C)nn2-c2nc3ccccc3s2)CC1 | -23.3% |
| COc1cc(CNCCNC(=O)c2nonc2N)ccc1OCc1ccc(Cl)nc1.Cl | -56.4% |
| Cc1ccc2sc(N3CCN(C(=O)c4ccc([N+](=O)[O-])o4)CC3)nc2c1C | 3.89% |
| CC(CN1CCN(c2ccccc2)CC1)c1ccccc1 (stereo not shown) | -25.5% |
| Cc1nnc(SCC(=O)Nc2cc(S(C)(=O)=O)ccc2Cl)n1Cc1ccccc1 | 6.22% |
| CN(CCOc1ccccc1)C(=O)c1cc(S(=O)(=O)N2CCCCC2)ccc1Cl | -42.7% |
| Cc1ccc(-c2nnc(N3CCN(c4ccccn4)CC3)c3ccccc23)cc1 | -46.3% |
| CN(CCCNC(=O)c1nn(C)c2c1CS(=O)(=O)c1ccccc1-2)Cc1ccccc1 | -46.9% |
| COCCNS(=O)(=O)c1cc(C(=O)O)ccc1OC | 15.9% |
| O=C(CCNS(=O)(=O)c1ccc(OC(F)(F)F)cc1)N1CCN(C/C=C/c2ccccc2)CC1 | -81.5% |
| COc1ccc(N2CC(C(=O)NCCC3=CCCCC3)CC2=O)c(OC)c1 (stereo not shown) | -4.67% |
| NC(=O)C1CCN(C2=C(NS(=O)(=O)c3ccc(Br)cc3)C(=O)c3ccccc3C2=O)CC1 | -72.1% |
| c1ccc(CNCC2COc3ccccc3O2)cc1 (stereo not shown) | 8.17% |
| O=C(NCCc1ccccn1)c1cc(-c2ccccc2Cl)nc2ccccc12 | -2.8% |
| N#Cc1ccccc1OCC(=O)Nc1cccc(S(=O)(=O)N2CCCC2)c1 | 5.17% |
| COc1cccc(CN2CCN(Cc3[nH]c4ccccc4c3C)CC2CCO)c1 (stereo not shown) | -60.5% |

| Compound | hERG current change (%, negative = inhibition) at 10uM |
| --- | --- |
| CCc1nnc(NS(=O)(=O)c2ccc(NC(=O)c3ccccc3OC)cc2)s1 | 18.5% |
| CCCCCCNc1cc2n(c(=O)n1)CCc1cc(OC)c(OC)cc1-2 | -46.7% |
| CCn1cc(C(=O)O)c(=O)c2cc(F)c(N3CCN(C(=S)NC(=O)c4ccccc4)CC3)cc21 | 13.7% |
| CN1N=C(C(=O)N2CCN(c3ccc([N+](=O)[O-])cc3)CC2)CCC1=O | -73% |
| Cc1cc(C)c2nc(N3CCC(C(=O)NCCCN4CCCCC4)CC3)sc2c1 | -37.2% |
| O=C(CCC(=O)Nc1ccccc1)N/N=C/C=C/c1ccccc1 | 32.1% |
| COc1ccc(CCNCC(=O)Nc2ccc(C(=O)N3CCCCC3)cc2)cc1.O=C(O)C(=O)O | 4.75% |
| CC1(C)Nc2ccccc2C(=O)N1c1ccccc1 | 20.5% |
| COc1ccc(C(=O)N2CCC(C(=O)Nc3ccc4c(c3)OCCO4)CC2)cc1 | -44.2% |
| CC(Oc1ccccc1)c1nnc(N)s1 (stereo not shown) | -1.12% |
| Cc1cccc(NC(=S)NC(C)C(c2ccccc2)N2CCN(C)CC2)c1C (stereo not shown) | -50% |
| O=C(O)CCN1c2ccccc2Sc2ccccc21 | 16.5% |
| COC(=O)C1=C(N)Oc2cc(C)n(Cc3ccco3)c(=O)c2C1c1cccc(Cl)c1 (stereo not shown) | -5.24% |
| CCOc1ccc(/C=C2/C(=O)NC(=O)N(CCc3ccc(F)cc3)C2=O)cc1 | 8.76% |
| COc1ccc(-c2cc(C(=O)N(C)Cc3cccc(OC)c3OC)c3ccccc3n2)cc1OC | -28.8% |
| COc1ccccc1N1CCN(CCC(=O)Nc2ccc(F)cc2)CC1 | -19.3% |
| COc1ccc(S(=O)(=O)N2CCN(CC(=O)Nc3cccc(OC)c3)CC2)cc1 | -31.4% |
| CN1CCC(N(C)C(=S)Nc2ccc(SC(F)F)cc2)CC1 | -56.6% |
| O=c1c(C(c2ccc(Cl)cc2)c2c(O)nc3n(c2=O)CCCS3)c(O)nc2n1CCCS2 | 21.3% |
| CCCCc1ccc(S(=O)(=O)NC2CCS(=O)(=O)C2)cc1 (stereo not shown) | -2.26% |
| O=C(O)Cn1c(=O)c2c3c(sc2n(Cc2ccc(F)cc2)c1=O)CCCC3 | 17.9% |
| O=C1C2C3C=CC(C3)C2C(=O)N1c1ccc(-c2nc3ccccc3o2)cc1 (stereo not shown) | 15.6% |
| O=C1c2ccccc2C(=O)N1CCc1nc2ccccc2c(=O)n1Cc1ccco1 | -61.8% |
| CN(C)c1nc(SCC#N)nc(N(C)C)n1 | -3.57% |
| CCNC(=S)N1CCN(C(=O)c2ccco2)CC1 | 5.8% |
| Cl.NC(=O)c1c(NC(=O)Cc2ccccc2)sc2c1CCN(Cc1ccccc1)C2 | 7.96% |
| O=C(N/N=C/c1cn[nH]c1-c1ccc(F)cc1)c1ccncc1 | 6.55% |
